Laboratory results from PubChem BioAssay (NCI).
About 83,000 compounds went through this panel and 20% of them were active in at least one assay; those are over-represented in the sample as a whole.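 96-well plates, one dose, 48 hours. Percent growth reported; active if below 10.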 Unmarked numbers belong to inactive results. Active and inactive are the calls of the source.

Tests used:
Experiment in all cases: NCI-60 one-dose screen, 48 h (100 = growth as untreated, 0 = no growth, -100 = all killed)
[1] = system: EKVX NSCLC; conditions: 10 µM unless noted
[2] = system: SN12C renal; conditions: 10 µM unless noted
[3] = system: UO-31 renal; conditions: 10 µM unless noted
[4] = system: TK-10 renal; conditions: 10 µM unless noted
[5] = system: ACHN renal; conditions: 10 µM unless noted
[6] = system: CAKI-1 renal; conditions: 10 µM
[7] = system: CCRF-CEM leukemia; conditions: 10 µM unless noted
[8] = system: MOLT-4 leukemia; conditions: 10 µM unless noted
[9] = system: SR leukemia; conditions: 10 µM unless noted
[10] = system: RPMI-8226 leukemia; conditions: 10 µM unless noted
[11] = system: OVCAR-8 ovarian; conditions: 10 µM unless noted
[12] = system: OVCAR-5 ovarian; conditions: 10 µM unless noted
[13] = system: OVCAR-4 ovarian; conditions: 10 µM unless noted
[14] = system: SK-OV-3 ovarian; conditions: 10 µM unless noted
[15] = system: IGROV1 ovarian; conditions: 10 µM unless noted
[16] = system: HS 578T breast; conditions: 10 µM unless noted
[17] = system: NCI/ADR-RES ovarian; conditions: 10 µM unless noted
[18] = system: A498 renal; conditions: 10 µM unless noted

Row | SMILES | growth [1] | growth [2] | growth [3] | growth [4] | growth [5] | growth [6] | growth [7] | growth [8] | growth [9] | growth [10] | growth [11] | growth [12] | growth [13] | growth [14] | growth [15] | growth [16] | growth [17] | growth [18]
1 | CCc1ccc(NC(=O)N[C@@H](Cc2cccc(C)c2)C(=O)N[C@@H]2C(=O)N3CCC[C@H]3C(=O)N3CCCC[C@H]3C(=O)N[C@@H](CO)C(=O)N3C[C@H](C)C[C@H]3C(=O)O[C@H]2C)c(F)c1 | 30% | 22.4% | 29.6% | 52.9% | 32.2% | 15.5% | 37.2% | 41.8% | 34.9% | 18.6% | 21.5% | 33.5% | 22.1% | 22.1% | 43.3% | 28.5% | 37.7% | 
2 | CC(C)(C)n1nnnc1C(Nc1nccs1)c1cc2cccc3ccc4cccc1c4c32 (stereo not given) | 91% | 98.5% | 84.9% | 99% | 97.4% | 51.1% | 98.7% | 96.6% | 84.5% | 94.9% | 97.6% | 59.7% | 95.3% | 109% | 85.5% | 88.3% | 103% | 
3 | COc1cc2c3c(n(CCCNC4CCCC4)c(=O)c2cc1OC)-c1cc2c(cc1C3=O)OCO2 | -67.4% (active) | -60.9% (active) | 76.2% | -97% (active) | -95.5% (active) | 11.7% |  |  |  | -40.1% (active) | -70.2% (active) | -81.3% (active) | 71.9% | 80.7% |  | 93.3% | 51.9% | 80.3%
4 | CC1CCc2c(sc3nc(SCC(=O)N/N=C/c4cccc(O)c4O)n(-c4ccccc4)c(=O)c23)C1 (stereo not given) | 85.6% | 84% | 73.2% | 116% | 71.9% | 76.3% | 91.9% | 85% | 81% | 89.1% | 90.6% | 93.6% | 84.7% | 107% | 92.9% | 95.8% | 89.1% | 
5 | CS(=O)(=O)c1ccc2c(c1)c1c(n2S(=O)(=O)c2ccc(Cl)cc2)CCCC1 | 48% | 33.1% | 37.8% | 65.7% | 46.9% | 29.3% | 27.3% | 24.4% | 12.3% | 19.1% | 31.9% | 40.2% | 64.7% | 29.7% | 48% | 0.523% (active) | 21% | 
6 | O=C1Nc2cc(OC(F)(F)F)ccc2Oc2ccc(-c3ccnc(N4CC[C@H](O)C4)c3)cc21 | 45.9% | 7.37% (active) | 24% | 75.6% | 25.1% | 23.9% | 12.6% | 11.3% | -6.83% (active) | 17% | -14.4% (active) | 25.5% | 48.5% | 27.1% | 16.8% | 24.5% | 9.76% (active) | 
7 | Cc1cn(-c2cc(NC(=O)c3cncc(C#Cc4cnc5ccc(O[C@@H]6CCOC6)nn45)c3)cc(C(F)(F)F)c2)cn1 | -9.97% (active) | -8.41% (active) | -13.3% (active) | -19.2% (active) | -93.6% (active) | 1.07% (active) | 0.641% (active) | 2.18% (active) | -35.6% (active) | -29.8% (active) | -49.7% (active) | 0.672% (active) | -33.1% (active) | -22.3% (active) | -9.41% (active) | -25.1% (active) | 40.4% | 
8 | Cc1ccccc1/C=C/c1nn2c(-c3ccoc3C)nnc2s1 | 100% | 101% | 85.4% | 95.5% | 102% | 89.8% |  |  |  | 91.4% | 97.1% | 100% | 99.6% | 118% | 107% | 111% | 93.7% | 89.5%
9 | COc1ccc2c(c1)c(-c1nn3c(=O)cc(-c4ccccc4)nc3s1)cn2C | 85.3% | 45.2% | 38.1% | 64.1% | 44.3% | 46.6% | 34.7% |  |  | 57.5% | 51% | 66% |  | 49.6% | 54.3% | 27% | 27.8% | 4.32% (active)
10 | CS(=O)(=O)c1ccc2c(c1)c1c(n2Cc2ccc(Cl)cc2)CCCC1 | 71.2% | 73.6% | 55.1% | 89.3% | 66.8% | 54.4% |  | 64.3% | 41.2% | 55.8% | 72.7% | 88.1% | 75.1% | 97.5% | 64% | 85.4% | 48.4% | 74.3%
11 | O=C1Nc2ccc(Cl)cc2/C1=C/c1ccc(OCc2ccc(Br)cc2F)cc1 | 97.5% | 103% | 84.4% | 116% | 103% | 84.3% | 94.2% | 98.9% | 97.2% | 95.8% | 99.8% | 101% | 100% | 98% | 104% | 102% | 98.2% | 
12 | COCCOc1ccc(-c2csc(NC(=O)CN3CCN(CCO)CC3)n2)cc1NS(=O)(=O)c1cccc2c(N(C)C)cccc12 | 80.5% | 81.1% | 65.3% | 107% | 85.8% | 92% | 46.3% |  |  | 54.6% | 81.2% | 94.2% |  | 92.9% | 82.9% | 70.1% | 97.2% | 79.4%
13 | C=CCn1c(SCC(=O)c2ccc(OC)cc2)nnc1-c1ccc(OC)cc1 | 96.4% | 97.6% | 92.1% | 105% | 104% | 88.3% | 107% | 96.1% | 96.1% | 98.4% | 99.9% | 96.7% | 98% | 105% | 103% | 103% | 94.9% | 
14 | COc1cc(O)c2c(c1)/C=C/C[C@H](O)[C@H](O)C(=O)/C=C\C[C@H](C)OC2=O | 44.2% | 7.02% (active) | 13.1% | 34.7% | 6.98% (active) | 13.6% | 8.51% (active) | 5.34% (active) | -6.77% (active) | -4.42% (active) | 19.9% | 8.3% (active) | 18.9% | 75.4% | 9.18% (active) | -26.4% (active) | 8.99% (active) | 
15 | Nc1nc(-c2cccc([N+](=O)[O-])c2)c(N=Nc2cccc(Cl)c2)s1 | 41.9% | 53.2% | 33.5% | 71.7% | 48.6% | 23.2% | 36% | 26.5% | 31.4% | 46.6% | 41.4% | 64.3% | 49.2% | 42.7% | 33.8% | 55% | 38.9% | 
16 | COc1cc2c3c(n(CCCN4CCCCC4)c(=O)c2cc1OC)-c1cc2c(cc1C3=O)OCO2 | -56.2% (active) | -72.1% (active) | -89.3% (active) | -87.2% (active) | -96.7% (active) | -82.9% (active) | -11.6% (active) |  |  | -47.3% (active) | -63.6% (active) | -96.1% (active) |  | 46% | -68.7% (active) | -51.2% (active) | -62% (active) | 70.9%
17 | Cn1cc(-c2nn3cc(-c4cccnc4)nc3s2)c2cc(F)ccc21 | 80.9% | 85.2% | 70.5% | 129% | 83.8% | 78.1% |  |  |  | 93.9% | 81.8% | 91.5% | 104% | 77.4% | 74.5% | 84.6% | 75.7% | 103%
18 | COc1ccc2c(C3=C(c4cn(C)c5ccccc45)C(=O)NC3=O)coc2c1 | 50.7% | 32.3% | 37.8% | 79.4% | 37.4% | 42% |  |  |  | 11.6% | 41% | 43% | 79% | 47.6% |  | 9.64% (active) | 25.1% | 34.9%
